# Assay outcomes (PubChem BioAssay)
# AmpC detergent: qHTS Inhibitors of AmpC Beta-Lactamase (assay with detergent); P00811; AmpC hydrolysis of nitrocefin, absorbance 480 nm, 0.01% Triton; Potency, µM (series often up to 114 µM), most hits filed as inhibitors; AID 485294, 2010; 0.041% of 370,000 active; further: nearly all actives have a fitted effect of over 25% in size
# Target sequence (P00811 whole entry, looked up): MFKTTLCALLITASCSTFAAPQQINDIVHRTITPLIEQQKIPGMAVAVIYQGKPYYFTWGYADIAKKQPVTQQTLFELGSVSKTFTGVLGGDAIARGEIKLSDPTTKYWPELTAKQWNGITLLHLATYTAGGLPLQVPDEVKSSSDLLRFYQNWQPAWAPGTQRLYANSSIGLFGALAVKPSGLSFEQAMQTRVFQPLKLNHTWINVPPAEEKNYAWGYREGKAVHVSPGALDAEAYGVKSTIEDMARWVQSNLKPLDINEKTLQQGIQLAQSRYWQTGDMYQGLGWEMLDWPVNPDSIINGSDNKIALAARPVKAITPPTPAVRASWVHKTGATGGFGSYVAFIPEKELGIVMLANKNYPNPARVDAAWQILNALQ
#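 20 mM phosphate pH 7.0 + 0.01% (detergent screen) or 0.0001% Triton X-100; 5.3 nM AmpC reagent; cpd preinc 15 min RT; nitrocefin (800 uM stock) to start; A480 q20 s × 4 min; Activity was normalised to no-enzyme and no-compound control wells.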
# SARS PLP yeast: qHTS of Yeast-based Assay for SARS-CoV PLP | S. cerevisiae expressing SARS-CoV PLpro, growth rescue | 0.19% of 330,000 active | Potency, µM (titrated, usually from 32.9 µM), usual class: activators; calls by dose curve; further: nearly all actives have a fitted effect of over 55% in size
# AMA1 RON2 block: qHTS for Inhibitors of AMA1-RON; Towards Development of Antimalarial Drug Lead: Primary Screen. AlphaScreen AMA1-biotinylated RON2 peptide binding. Potency, µM (highest dose often 58.2 µM), actives largely listed as inhibitors. 0.2% of 360,000 active. AID 720542, 2013. Plasmodium falciparum AMA1 (3D7) - RON2 peptide interaction; further: nearly all actives have a fitted effect of over 45% in size
#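 AMA1 (3D7) with his tag at 25 nM final met compounds first, then biotinylated RON2 peptide at 25 nM; detection used donor plus acceptor beads, 10 µg/mL apiece, read by AlphaScreen after 30 min at room temperature.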
# AmpC no deterg: qHTS Inhibitors of AmpC Beta-Lactamase (assay without detergent) | P00811 | AmpC nitrocefin hydrolysis, absorbance 480 nm, 0.0001% Triton | Potency, µM (series often up to 57.1 µM), actives largely listed as inhibitors | 0.52% of 330,000 active | AID 485341, 2010; further: nearly all actives have a fitted effect of over 20% in size
#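 20 mM phosphate pH 7.0 + 0.01% (detergent screen) or 0.0001% Triton X-100; 5.3 nM AmpC reagent; cpd preinc 15 min RT; nitrocefin (800 uM stock) to start; A480 q20 s × 4 min; Activity was normalised to no-enzyme and no-compound control wells.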
# VACV mCherry inh: qHTS for Stage-Specific Inhibitors of Vaccinia Orthopoxvirus: mCherry Reporter Primary qHTS; Vaccinia virus mCherry reporter infection, fluorescence; Potency, µM (highest dose often 36.5 µM), most hits filed as inhibitors; 0.63% of 310,000 active; calls by dose curve; tested in A549 cells; further: nearly all actives have a fitted effect of over 35% in size
# VACV Venus inh: qHTS for Stage-Specific Inhibitors of Vaccinia Orthopoxvirus: Venus Reporter Primary qHTS; Potency, µM (doses to about 36.5 µM), usual class: inhibitors; 0.46% of 330,000 active; Vaccinia virus Venus reporter expression, fluorescence; AID 720580, 2013; calls by dose curve; tested in A549 cells; further: nearly all actives have a fitted effect of over 30% in size
# Numbers stand for hits; i = inactive; ? = inconclusive; nt = not tested or not shown; [ ] = dose if it differs, or a comment. The list is not random: actives were taken first. Their share in the collection is about 1.3%. Unless noted, the call rests on the fitted dose curve; in most records, active means well fitted curve in the direction sought with a large enough effect; inconclusive means small, poorly fitted or top-dose-only effect, or another doubt; inactive means no such curve, though single readings can be large; an effect the other way counts as inactive or inconclusive.
SMILES,AmpC detergent,SARS PLP yeast,AMA1 RON2 block,AmpC no deterg,VACV mCherry inh,VACV Venus inh
Cc1ccc(C2CC(c3cccc(Cl)c3)n3nc(N)nc3N2)cc1 (stereo not given),?,i,i,6.3µM,nt,nt
CCN(CC)CCNC(=O)C(Cl)=C1C(Cl)=C(Cl)C(Cl)=C1Cl,nt,nt,i,nt,2µM,0.79µM
C=C1CC2(CC(c3ccccc3)OC(c3ccccc3)C2)OC1=O (stereo not given),nt,nt,i,nt,11µM,?
CCO[C@H]1[C@H](NC(=O)c2cccnc2)c2ccccc2C12CCN(C(=O)c1ccoc1)CC2,nt,nt,nt,nt,i,i
COc1ccccc1CN1CCC2(CCC(CNC(=O)c3ccccc3N(C)C)O2)CC1 (stereo not given),nt,nt,nt,nt,i,i
Nc1ccc(-c2cnc(N)c(C(=O)c3cccnc3)n2)cn1,nt,nt,i,nt,?,10µM
COc1ccc(OC)c(NC(=O)Cn2c(=O)cc(-c3ccccc3)c3c(C)nn(C)c32)c1,i,nt,nt,nt,?,i
O=C(Nc1ccccc1)c1cc(C2CCCN(C(=O)CCc3ccccc3)C2)on1 (stereo not given),nt,nt,i,nt,i,i
O=C1C[C@H]2C=CCc3cccc(c32)CN1Cc1ccc(Cl)cc1,nt,nt,nt,nt,i,i
OCC1(Cc2cccc(Cl)c2)CCCN(Cc2cnn(-c3ccccc3)c2)C1 (stereo not given),i,i,i,i,nt,nt
C#CCN(C[C@@H]1[C@@H](OC(=O)Nc2cccs2)[C@@H](OC(=O)Nc2cccs2)Cn2c(=O)ccc(=O)n21)S(=O)(=O)c1ccc(C)cc1,nt,nt,i,nt,?,8.9µM
CCOC(=O)C(C(C)=O)c1c(Br)c(O)c(O)c2c(C(=O)c3ccc(C)cc3)coc12 (stereo not given),i,i,i,i,13µM,13µM
CC1CN(Cc2cccn2-c2ncccn2)Cc2cc(Cl)ccc2O1 (stereo not given),nt,nt,nt,nt,i,i
CCNS(=O)(=O)c1ccc(NC(=O)Nc2cc(C)ccc2OC)cc1,i,i,i,11µM,i,i
COc1ccc(OC)c(C2CC(=O)c3c([nH]c(C(=O)OCC4CCCCC4)c3C)C2)c1 (stereo not given),i,nt,nt,nt,i,?
COC(=O)c1scc(S(C)(=O)=O)c1-n1cccc1,i,i,i,i,i,i
Cc1cc(C)nc(SCc2ccc(C(=O)NNC(=O)Nc3cccc(Cl)c3)cc2)n1,i,i,i[11.6 µM],i,14µM,11µM
NC(=S)N/N=C/c1cccc(O)c1O,i,i,i,i,8.9µM,i
CN(C)c1ccc(C2CCc3ccccc3N2C(=O)c2ccccc2)cc1 (stereo not given),nt,nt,nt,nt,i,i
Cc1cc(C)cc(C(=O)Nc2ccc(NC(=O)Cc3ccccc3)cc2)c1,?,i,i,i[2.29 µM],nt,nt
Cn1c(SCC(=O)NC2CCCCC2)nnc1-c1ccncc1,?,i,i,i,i,i
COc1cc(OC)c(/C=N/NC(N)=S)cc1Br,i,i,i,i,1µM,1.3µM
COc1ccc(-n2cc(-c3ccccc3)c3c(N4CCCC(C)C4)ncnc32)cc1 (stereo not given),i,nt,nt,nt,i,i
CCN(CC)c1ccc2c(-c3ccc(S(=O)(=O)O)cc3S(=O)(=O)[O-])c3ccc(=[N+](CC)CC)cc-3oc2c1,i,i,14µM,i,nt,nt
CC(/C=N/NC(=O)c1nnn(-c2nonc2N)c1CN(C)C)=C\c1ccco1,i,i,i,i,i,i
COc1cc(CN2CCC3(CCC(CNC(=O)c4cc(C)nn4C)O3)CC2)ccc1F (stereo not given),nt,nt,nt,nt,i,i
CCN1CCN(Cc2ccc(NC(=O)c3cc(NC(=O)c4cnnc5ccccc45)cc(OC)c3)cc2C(F)(F)F)CC1,i,i,i,i,?,10µM
CCOc1ccc(NS(=O)(=O)c2ccc(C(=O)NNC(=O)c3ccccc3O)cc2)cc1,i,?,i,i,7.1µM,?
CN(CCO)C(=O)c1cn(C2CCCN(Cc3cc4ccccc4s3)C2)nn1 (stereo not given),nt,nt,nt,nt,i,i
COc1ccccc1NC(=O)CSc1n[nH]c(-c2ccccn2)n1,?,i,i,i,?,i
